Results taken from PubChem BioAssay AID1049 (The Scripps Research Institute Molecular Screening Center, 2008).
Screen size: about 200,000 compounds; about 780 (0.39%) were called active. Cut-off read from the data, not from the text of the source: active = TR-FRET ratio above about 2000; inactive = the rest. What follows is part of a selection rich in actives, with near analogues and random picks from the rest.

Assay: TR-FRET signal artefacts, primary screen, artefact control for PPARgamma SRC-2 agonist project, biochemical (AID 1049)
Details: TR-FRET artefact counter-screen; at 8 µM; stronger effect = higher value

Q: Which TR-FRET ratio does the source give for CC(=O)Nc1ccc(S(=O)(=O)Oc2ccc(/C=N/N=C3/NC(=O)C(CC(=O)O)S3)cc2)cc1 (stereo not drawn) here?
A: 1610 (inactive)

Q: Which TR-FRET ratio does the source give for Cc1ccccc1-c1n[nH]c(=S)n1/N=C/c1ccc(-c2ccccc2Br)o1 here?
A: 2460 (active)

Q: For Cc1cc(=O)n2[nH]c(-c3sccc3-n3c(C)ccc3C)cc2n1, which TR-FRET ratio is on record?
A: 1620 (inactive)

Q: Which TR-FRET ratio does the source give for O=C1NC(c2ccccc2)=NC1(Nc1ccccn1)C(F)(F)F (stereo not drawn) here?
A: 1690 (inactive)

Q: With CC(Sc1nnnn1C)C(=O)NC(=O)NC1CCCCC1 (stereo not drawn) as the compound, how does the TR-FRET ratio read?
A: 1580 (inactive)

Q: With CN(C)c1ccnc(Oc2ccc(F)cc2)c1C#N as the compound, how does the TR-FRET ratio read?
A: 1800 (inactive)

Q: For C=CCNC(=O)CSc1nc2sc(C)c(C)c2c(=O)[nH]1, which TR-FRET ratio is on record?
A: 1430 (inactive)

Q: For COC(=O)CSc1nccc(-c2cccs2)n1, which TR-FRET ratio is on record?
A: 1880 (inactive)

Q: With COc1ccc2c(Cl)c(C(=O)NCc3ccco3)sc2c1 as the compound, how does the TR-FRET ratio read?
A: 1570 (inactive)

Q: Which TR-FRET ratio does the source give for Cc1cc(OCCCN2CCN(Cc3ccccc3)CC2)ccc1[N+](=O)[O-] here?
A: 2000 (active)

Q: Which TR-FRET ratio does the source give for COc1ccc(/C=N/Nc2ncnc3sc4c(c23)CCCC4)cc1O here?
A: 1360 (inactive)

Q: Which TR-FRET ratio does the source give for Cn1c(-c2sccc2OCc2cccc(C(F)(F)F)c2)n[nH]c1=S here?
A: 1690 (inactive)

Q: Which TR-FRET ratio does the source give for Cc1ccc(C)c(-n2cc(CN3CCN(C(=O)c4ncn[nH]4)CC3)c(-c3ccccc3)n2)c1 here?
A: 1390 (inactive)

Q: For c1ccc(COc2nsnc2N2CCOCC2)cc1, which TR-FRET ratio is on record?
A: 1720 (inactive)

Q: For COc1ccc(CSc2nc(N3CCOCC3)c3c(c2C#N)CC(C)(C)OC3)cc1, which TR-FRET ratio is on record?
A: 1500 (inactive)

Q: Which TR-FRET ratio does the source give for Cc1nc(-c2ccccc2)sc1C(=O)/C=C/c1ccccc1 here?
A: 1450 (inactive)

Q: Which TR-FRET ratio does the source give for CCN(C(=O)COC(=O)c1c(NC(C)=O)sc(C)c1C)C1CCS(=O)(=O)C1 (stereo not drawn) here?
A: 1610 (inactive)

Q: For O=C(c1cc2sccc2n1Cc1ccc(F)cc1)N1CCc2ccccc21, which TR-FRET ratio is on record?
A: 2950 (active)

Q: With CCN(CC)CCCNC(=O)c1cc(-c2cccc(Cl)c2)on1 as the compound, how does the TR-FRET ratio read?
A: 1610 (inactive)

Q: With Cc1ccc(/C=N\n2c(-c3ccccc3)n[nH]c2=S)s1 as the compound, how does the TR-FRET ratio read?
A: 1450 (inactive)

Q: With O=C(NCc1ccco1)c1cc(-c2cccnc2)nc2ccc(Cl)cc12 as the compound, how does the TR-FRET ratio read?
A: 1650 (inactive)

Q: With Cc1cccc2cc(CN(Cc3cccs3)C(c3nnnn3C3CCCC3)C(C)C)c(=O)[nH]c12 (stereo not drawn) as the compound, how does the TR-FRET ratio read?
A: 1580 (inactive)

Q: Which TR-FRET ratio does the source give for C=CCn1c(-c2sc(-c3ccccc3)nc2C)n[nH]c1=S here?
A: 1590 (inactive)

Q: With COc1cc(C2C(C(=O)c3ccc(C)o3)=C(O)C(=O)N2CCc2ccccc2)ccc1O (stereo not drawn) as the compound, how does the TR-FRET ratio read?
A: 1530 (inactive)

Q: For CCN(CCn1cccn1)Cc1cn[nH]c1-c1ccc(OC)cc1F, which TR-FRET ratio is on record?
A: 1510 (inactive)

Q: For CCOC(=O)c1c(NC(=O)CNC2CCCc3ccccc32)sc(C(N)=O)c1C (stereo not drawn), which TR-FRET ratio is on record?
A: 2030 (active)

Q: For O=C(CSCc1ccc(Cl)cc1)N1CCCCC1, which TR-FRET ratio is on record?
A: 1510 (inactive)

Q: With Cc1n[nH]c(=S)n1/N=C/c1ccc(Br)o1 as the compound, how does the TR-FRET ratio read?
A: 1670 (inactive)

Q: For c1ccc(CSc2ncnc3c2sc2nc(N4CCOCC4)c4c(c23)CCCC4)cc1, which TR-FRET ratio is on record?
A: 2910 (active)

Q: With O=C(Oc1ccccc1)Oc1ccc2c(c1)oc(=O)c1ccccc12 as the compound, how does the TR-FRET ratio read?
A: 2370 (active)

Q: With CCOC(=O)c1sc(NC(=O)COc2ncnc3ccccc23)c(C(=O)OCC)c1C as the compound, how does the TR-FRET ratio read?
A: 1580 (inactive)

Q: Which TR-FRET ratio does the source give for O=C(CSc1cccc2cccnc12)N/N=C/c1cccnc1 here?
A: 2120 (active)

Q: For CCn1cc(C(=O)Nc2cc(C)ccc2C)c(=O)c2ccc(C)nc21, which TR-FRET ratio is on record?
A: 1650 (inactive)

Q: For CCc1ccc(CN(C)Cc2nc(Cc3ccccc3)no2)nc1, which TR-FRET ratio is on record?
A: 1650 (inactive)

Q: For Cc1cc(OCCN2CCCC2)cc(C(C)C)c1, which TR-FRET ratio is on record?
A: 1530 (inactive)

Q: For CCC(c1nnnn1C1CCCC1)N(Cc1cccs1)Cc1cc2cccc(C)c2[nH]c1=O (stereo not drawn), which TR-FRET ratio is on record?
A: 1590 (inactive)

Q: With CCC1CCCCN1C(=S)Nc1ccc(C(C)=O)cc1 (stereo not drawn) as the compound, how does the TR-FRET ratio read?
A: 1340 (inactive)

Q: Which TR-FRET ratio does the source give for COc1cc(SC#N)ccc1N=Cc1c(C)[nH]n(-c2ccc(C)cc2)c1=O here?
A: 1980 (active)

Q: Which TR-FRET ratio does the source give for CN(C)S(=O)(=O)c1cccc(NC(=O)COC(=O)/C=C/c2cccs2)c1 here?
A: 1590 (inactive)

Q: Which TR-FRET ratio does the source give for COc1ccc(OC)c(C(=O)CSc2nnc(-c3cccs3)o2)c1 here?
A: 1750 (inactive)

Q: Which TR-FRET ratio does the source give for CCN(CCCNC(=O)CSc1cc(=O)n(C)c2cc(Cl)ccc12)Cc1ccccc1 here?
A: 2600 (active)

Q: With Cc1cccc2cc(CN(Cc3ccc4c(c3)OCO4)Cc3nnnn3C3CCCC3)c(=O)[nH]c12 as the compound, how does the TR-FRET ratio read?
A: 2020 (active)

Q: For CCOC(=O)c1ccc[n+](CC(=O)Nc2ccccc2OC(F)F)c1, which TR-FRET ratio is on record?
A: 1350 (inactive)

Q: With O=S(=O)(/N=C(/Nc1ccccc1)c1ccccc1)c1cccs1 as the compound, how does the TR-FRET ratio read?
A: 1640 (inactive)

Q: Which TR-FRET ratio does the source give for Cc1ccccc1-n1nc(C)c2c1N=C1C(Cl)=CC(Cl)=CN1C2c1ccc(C(=O)O)cc1 (stereo not drawn) here?
A: 1440 (inactive)

Q: With CCN(C(=O)COc1cccnc1[N+](=O)[O-])C1CCS(=O)(=O)C1 (stereo not drawn) as the compound, how does the TR-FRET ratio read?
A: 1550 (inactive)

Q: For Cc1ccc(CNC(=O)COc2ccc3c(c2)CCC3)cc1, which TR-FRET ratio is on record?
A: 1560 (inactive)

Q: Which TR-FRET ratio does the source give for O=C(Nc1c2c(nc3ccccc13)CCCC2)c1ccccc1Br here?
A: 1590 (inactive)

Q: With Cc1cc(OCC(=O)NC2CCN(C)CC2)ccc1[N+](=O)[O-] as the compound, how does the TR-FRET ratio read?
A: 1540 (inactive)

Q: Which TR-FRET ratio does the source give for Cc1cccc2cc(C#N)c(N3CCCC3)nc12 here?
A: 1510 (inactive)

Q: Which TR-FRET ratio does the source give for CCCOc1ccc(N/C=C/C(=O)C(C)(C)C)cc1 here?
A: 1530 (inactive)

Q: With CCN(CC)S(=O)(=O)c1cccc(-c2n[nH]c(=S)n2/N=C/c2ccc(C(=O)OC)cc2)c1 as the compound, how does the TR-FRET ratio read?
A: 1510 (inactive)

Q: Which TR-FRET ratio does the source give for COC(=O)c1ccc(-c2noc(CN(Cc3ccccn3)CC3CCCO3)n2)cc1 (stereo not drawn) here?
A: 1700 (inactive)

Q: With Cc1cc(C)c2c(c1)cc(C)c1nnc(SCC(=O)Nc3cc(C)on3)n12 as the compound, how does the TR-FRET ratio read?
A: 1970 (active)

Q: Which TR-FRET ratio does the source give for Cc1cc(Cl)ccc1OCCCC(=O)NCc1ccccn1 here?
A: 1540 (inactive)

Q: For Cc1cc(=O)[nH]c(SCC(=O)N2c3ccccc3CC2C)n1 (stereo not drawn), which TR-FRET ratio is on record?
A: 1610 (inactive)

Q: Which TR-FRET ratio does the source give for COc1cc(OC)cc(-c2nnc(SCC(=O)Nc3ccc(C(=O)O)cc3)s2)c1 here?
A: 2010 (active)

Q: With COc1ccc(C2CC(c3ccccc3)=NN2C(=O)COC(=O)COc2ccccc2)cc1 (stereo not drawn) as the compound, how does the TR-FRET ratio read?
A: 1620 (inactive)

Q: Which TR-FRET ratio does the source give for CCCOc1ccc(NC(=O)C2OC3OC(C)(C)OC3C3OC(C)(C)OC23)cc1 (stereo not drawn) here?
A: 1480 (inactive)

Q: For COc1ccc(NC(=O)CN2C(=O)CSC2=O)cc1, which TR-FRET ratio is on record?
A: 1580 (inactive)

Q: With COc1cc2c(cc1O)C(SC)=NC(C)(C)C2 as the compound, how does the TR-FRET ratio read?
A: 1660 (inactive)

Q: With CC(=O)Oc1ccc2c(C)c(CC(C)O)c(=O)oc2c1 (stereo not drawn) as the compound, how does the TR-FRET ratio read?
A: 1440 (inactive)

Q: Which TR-FRET ratio does the source give for Cc1c(Cc2ccccc2)c(=O)oc2cc(OCC(N)=O)ccc12 here?
A: 1400 (inactive)
